The results in this text go back to PubChem BioAssay (EPA / NIEHS).

What all share (conditions): mRNA level, 48 h; actives raise or lower the signal
Read-out in test [1]: MicroRNA 122 (MIR122), gene 406906
The experiment in a line: LTEA_HepaRG_MIR122: Life Technologies and Expression Analysis (LTEA) Assay for MicroRNA 122 (MIR122) using HepaRG (AID 2283516). Further: the transcript read is the microRNA miR-122. Put shortly: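 HepaRG, 48 h exposure, 8-pt half-log from 100 uM, 0.5% DMSO; TaqMan qRT-PCR; bidirectional fit vs DMSO.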

Read-out in test [2]: matrix metalloproteinase-10 (MMP10), MMP10 (gene 4319)
In words: LTEA_HepaRG_MMP10: Life Technologies and Expression Analysis (LTEA) Assay for matrix metalloproteinase-10 (MMP10) using HepaRG (AID 2283517). In outline: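 HepaRG, collagen I, ~100,000 cells/well; serum-free induction medium; 48 h exposure, duplicate, 8-pt half-log to 100 uM, 0.5% DMSO. Readout: TaqMan qRT-PCR, normalized to ACTB/GAPDH/POLR2A; bidirectional fit vs DMSO.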

Read-out in test [3]: MYC, MYC (gene 4609)
In words: LTEA_HepaRG_MYC: Life Technologies and Expression Analysis (LTEA) Assay for MYC using HepaRG (AID 2283518). In outline: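 Differentiated human HepaRG cells, plated 48 h then switched to serum-free induction medium, were exposed in duplicate for 48 h to 8-point half-log series up to 100 uM in 0.5% DMSO. MYC mRNA measured by qRT-PCR, normalized to ACTB/GAPDH/POLR2A.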

Read-out in test [4]: matrix metalloproteinase-3 (MMP3), MMP3 (gene 4314)
The experiment in a line: LTEA_HepaRG_MMP3: Life Technologies and Expression Analysis (LTEA) Assay for matrix metalloproteinase-3 (MMP3) using HepaRG (AID 2283519). In outline: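 Differentiated human HepaRG cells, plated 48 h on collagen I, were exposed in duplicate for 48 h in serum-free induction medium to eight half-log concentrations up to 100 uM in 0.5% DMSO. MMP3 mRNA was quantified by TaqMan qRT-PCR, normalised to ACTB, GAPDH and POLR2A.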

Read-out in test [5]: Paternally Expressed 10 (PEG10), PEG10 (gene 23089)
The experiment in a line: LTEA_HepaRG_PEG10: Life Technologies and Expression Analysis (LTEA) Assay for Paternally Expressed 10 (PEG10) using HepaRG (AID 2283520).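 On AC50: PEG10 transcript by qRT-PCR normalised to ACTB GAPDH and POLR2A.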 Put shortly: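 Chemicals tested on HepaRG cells for 48 h, highest concentration 100 uM. PEG10 expression assessed by qRT-PCR relative to DMSO control.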

Read-out in test [6]: Protein phosphatase 2A (PPP2R4), PTPA (gene 5524)
The experiment in a line: LTEA_HepaRG_PPP2R4: Life Technologies and Expression Analysis (LTEA) Assay for Protein phosphatase 2A (PPP2R4) using HepaRG (AID 2283522). In outline:
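Gene-expression endpoint in HepaRG hepatic cells: 48 h treatment across eight half-log concentrations up to 100 uM in 0.5% DMSO. PPP2R4 mRNA by qRT-PCR, normalized to three endogenous control genes.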

Read-out in test [7]: Phosphatase and tensin (PTEN), PTEN (gene 5728)
In words: LTEA_HepaRG_PTEN: Life Technologies and Expression Analysis (LTEA) Assay for Phosphatase and tensin (PTEN) using HepaRG (AID 2283523). Put shortly:
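Differentiated human HepaRG cells, plated 48 h then switched to serum-free induction medium, were exposed in duplicate for 48 h to eight half-log concentrations up to 100 uM in 0.5% DMSO. PTEN mRNA measured by TaqMan qRT-PCR, normalized to ACTB/GAPDH/POLR2A, bidirectional fit versus DMSO.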

Read-out in test [8]: Pyruvate Dehydrogenase Kinase 4 (PDK4), PDK4 (gene 5166)
In words: LTEA_HepaRG_PDK4: Life Technologies and Expression Analysis (LTEA) Assay for Pyruvate Dehydrogenase Kinase 4 (PDK4) using HepaRG (AID 2283525). In outline: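 Differentiated human HepaRG cells, pre-cultured 48 h, were exposed in duplicate for 48 h in serum-free induction medium to eight half-log concentrations up to 100 uM in 0.5% DMSO. PDK4 mRNA was quantified by qRT-PCR, normalized to ACTB, GAPDH and POLR2A, bidirectional fitting versus DMSO.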

Read-out in test [9]: NAD(P)H dehydrogenase [quinone] 1 (NQO1), NQO1 (gene 1728)
The experiment in a line: LTEA_HepaRG_NQO1: Life Technologies and Expression Analysis (LTEA) Assay for NAD(P)H dehydrogenase [quinone] 1 (NQO1) using HepaRG (AID 2283526). In outline: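 Human HepaRG hepatic cells received chemicals for 48 h in serum-free induction medium with 0.5% DMSO, up to 100 uM. Expression was assessed by TaqMan qRT-PCR against housekeeping controls and fitted bidirectionally against DMSO.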

Read-out in test [10]: Nuclear factor erythroid 2-related factor 2 (Homo sapiens) (UniProt Q16236)
The experiment in a line: LTEA_HepaRG_NFE2L2: Life Technologies and Expression Analysis (LTEA) Assay for Nuclear factor erythroid 2-related factor 2 (NFE2L2) Transcription Factor using HepaRG (AID 2283527).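 Further: TaqMan qRT-PCR transcript level normalised to ACTB GAPDH and POLR2A housekeeping genes.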 Put shortly: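 Differentiated human HepaRG cells in serum-free induction medium were exposed for 48 h to eight concentrations (top 100 uM, half-log dilutions, 0.5% DMSO), in duplicate. NFE2L2 mRNA was quantified by TaqMan qRT-PCR, normalized to ACTB, GAPDH and POLR2A, with bidirectional fitting versus DMSO.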

Read-out in test [11]: succinate dehydrogenase complex iron sulfur subunit B (SDHB), SDHB (gene 6390)
In words: LTEA_HepaRG_SDHB: Life Technologies and Expression Analysis (LTEA) Assay for succinate dehydrogenase complex iron sulfur subunit B (SDHB) using HepaRG (AID 2283528). Put shortly: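 HepaRG, 48 h exposure, 8-pt half-log series from 100 uM in 0.5% DMSO, duplicates. Readout: SDHB mRNA by Fluidigm qRT-PCR vs housekeeping genes; bidirectional fit relative to DMSO.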

Read-out in test [12]: Signal transducer and activator of transcription 3 (Homo sapiens) (UniProt P40763)
The experiment in a line: LTEA_HepaRG_STAT3: Life Technologies and Expression Analysis (LTEA) Assay for Signal transducer and activator of transcription (STAT3) using HepaRG (AID 2283529). Put shortly:
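Differentiated human HepaRG cells in serum-free induction medium were exposed in duplicate for 48 h to eight half-log concentrations up to 100 uM in 0.5% DMSO. STAT3 mRNA was quantified by TaqMan qRT-PCR, normalized to ACTB, GAPDH and POLR2A, and fitted bidirectionally against DMSO.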

Read-out in test [13]: solute carrier (SLCO1B1), SLCO1B1 (gene 10599)
In words: LTEA_HepaRG_SLCO1B1: Life Technologies and Expression Analysis (LTEA) Assay for solute carrier (SLCO1B1) using HepaRG (AID 2283530). In outline: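 Differentiated human HepaRG cells, plated 48 h, switched to serum-free induction medium and exposed in duplicate for 48 h to 8 half-log concentrations (top 100 uM) in 0.5% DMSO. SLCO1B1 mRNA by TaqMan qRT-PCR, normalized to ACTB/GAPDH/POLR2A.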

Read-out in test [14]: sulfotransferase 2A1 (SULT2A1), SULT2A1 (gene 6822)
The experiment in a line: LTEA_HepaRG_SULT2A1: Life Technologies and Expression Analysis (LTEA) Assay for sulfotransferase 2A1 (SULT2A1) using HepaRG (AID 2283531). Put shortly:
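Differentiated human HepaRG cells in serum-free induction medium were exposed for 48 h to eight half-log concentrations (top 100 uM, 0.5% DMSO). SULT2A1 mRNA was measured by qRT-PCR, normalized to ACTB, GAPDH and POLR2A, and fitted bidirectionally against DMSO.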

Read-out in test [15]: Transforming Growth Factor (TGFA), TGFA (gene 7039)
The experiment in a line: LTEA_HepaRG_TGFA: Life Technologies and Expression Analysis (LTEA) Assay for Transforming Growth Factor (TGFA) using HepaRG (AID 2283532). In outline:
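Differentiated human HepaRG cells, plated 48 h then switched to serum-free induction medium, were exposed in duplicate for 48 h to 8-point half-log series from 100 uM in 0.5% DMSO. TGFA mRNA measured by qRT-PCR, normalized to ACTB/GAPDH/POLR2A, bidirectional fit versus DMSO.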

Read-out in test [16]: Transforming Growth Factor (TGFB1), TGFB1 (gene 7040)
The experiment in a line: LTEA_HepaRG_TGFB1: Life Technologies and Expression Analysis (LTEA) Assay for Transforming Growth Factor (TGFB1) Transporter using HepaRG (AID 2283533). In outline: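 Differentiated human HepaRG cells in serum-free induction medium were exposed in duplicate for 48 h to eight concentrations (top 100 uM, half-log steps, 0.5% DMSO). TGFB1 mRNA was quantified by qRT-PCR, normalized to ACTB, GAPDH, POLR2A, and fitted bidirectionally against DMSO.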

Read-out in test [17]: TIMP1, TIMP1 (gene 7076)
In words: LTEA_HepaRG_TIMP1: Life Technologies and Expression Analysis (LTEA) Assay for TIMP1 using HepaRG (AID 2283534).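 Further: TaqMan qRT-PCR signal normalized to ACTB GAPDH and POLR2A housekeeping genes.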 In outline:
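Differentiated human HepaRG cells in serum-free induction medium were exposed 48 h to chemicals (8 half-log concentrations, top 100 uM, 0.5% DMSO). TIMP1 mRNA was quantified by TaqMan qRT-PCR, normalized to ACTB/GAPDH/POLR2A; bidirectional fit versus DMSO.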

Read-out in test [18]: Tumor necrosis factor receptor 1 (TNFRSF1A), TNFRSF1A (gene 7132)
The experiment in a line: LTEA_HepaRG_TNFRSF1A: Life Technologies and Expression Analysis (LTEA) Assay for Tumor necrosis factor receptor 1 (TNFRSF1A) using HepaRG (AID 2283535). Put shortly: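 Differentiated human HepaRG cells were exposed in duplicate for 48 h in serum-free induction medium to eight concentrations (top 100 uM, half-log steps, 0.5% DMSO). TNFRSF1A mRNA was quantified by qRT-PCR, normalized to ACTB, GAPDH and POLR2A, then fitted bidirectionally against DMSO.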

Read-out in test [19]: solute carrier (SLC22A1), SLC22A1 (gene 6580)
The experiment in a line: LTEA_HepaRG_SLC22A1: Life Technologies and Expression Analysis (LTEA) Assay for solute carrier (SLC22A1) using HepaRG (AID 2283524). Put shortly:
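Human HepaRG cells were plated 48 h, switched to serum-free induction medium, then exposed in duplicate for 48 h to 8-point half-log series from 100 uM in 0.5% DMSO. SLC22A1 mRNA measured by qRT-PCR, normalized to ACTB/GAPDH/POLR2A, fitted bidirectionally versus DMSO.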

Molecules are shown by their SMILES. Activity calls are given as the source filed them. How the source made its calls: active means hit-call score of the fitted dose curve at least 0.9, where 1 is the maximum; inactive means score below 0.9.

Chain of Signal transducer and activator of transcription 3 (Homo sapiens) (P40763 whole entry, looked up): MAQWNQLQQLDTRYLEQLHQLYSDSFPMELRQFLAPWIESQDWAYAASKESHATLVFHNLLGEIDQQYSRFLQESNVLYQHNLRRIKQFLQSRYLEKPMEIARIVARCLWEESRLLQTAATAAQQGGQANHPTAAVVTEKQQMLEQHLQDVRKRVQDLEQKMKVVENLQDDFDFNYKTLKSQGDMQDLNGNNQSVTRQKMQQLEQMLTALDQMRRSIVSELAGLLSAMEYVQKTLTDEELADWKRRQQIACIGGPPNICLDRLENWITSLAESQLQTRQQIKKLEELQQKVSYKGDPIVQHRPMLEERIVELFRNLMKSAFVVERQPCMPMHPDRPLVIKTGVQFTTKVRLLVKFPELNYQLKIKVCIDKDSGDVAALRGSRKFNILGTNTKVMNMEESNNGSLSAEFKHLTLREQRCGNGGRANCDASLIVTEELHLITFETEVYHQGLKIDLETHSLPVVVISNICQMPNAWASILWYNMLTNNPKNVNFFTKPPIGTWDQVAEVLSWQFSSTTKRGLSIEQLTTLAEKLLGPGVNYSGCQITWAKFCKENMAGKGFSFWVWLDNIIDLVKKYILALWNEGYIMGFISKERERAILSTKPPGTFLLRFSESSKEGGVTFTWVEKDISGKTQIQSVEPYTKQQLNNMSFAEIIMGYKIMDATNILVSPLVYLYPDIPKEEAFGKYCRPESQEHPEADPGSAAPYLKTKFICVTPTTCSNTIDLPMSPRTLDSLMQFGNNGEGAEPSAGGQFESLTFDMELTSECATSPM
Chain of Nuclear factor erythroid 2-related factor 2 (Homo sapiens) (Q16236 whole entry, looked up): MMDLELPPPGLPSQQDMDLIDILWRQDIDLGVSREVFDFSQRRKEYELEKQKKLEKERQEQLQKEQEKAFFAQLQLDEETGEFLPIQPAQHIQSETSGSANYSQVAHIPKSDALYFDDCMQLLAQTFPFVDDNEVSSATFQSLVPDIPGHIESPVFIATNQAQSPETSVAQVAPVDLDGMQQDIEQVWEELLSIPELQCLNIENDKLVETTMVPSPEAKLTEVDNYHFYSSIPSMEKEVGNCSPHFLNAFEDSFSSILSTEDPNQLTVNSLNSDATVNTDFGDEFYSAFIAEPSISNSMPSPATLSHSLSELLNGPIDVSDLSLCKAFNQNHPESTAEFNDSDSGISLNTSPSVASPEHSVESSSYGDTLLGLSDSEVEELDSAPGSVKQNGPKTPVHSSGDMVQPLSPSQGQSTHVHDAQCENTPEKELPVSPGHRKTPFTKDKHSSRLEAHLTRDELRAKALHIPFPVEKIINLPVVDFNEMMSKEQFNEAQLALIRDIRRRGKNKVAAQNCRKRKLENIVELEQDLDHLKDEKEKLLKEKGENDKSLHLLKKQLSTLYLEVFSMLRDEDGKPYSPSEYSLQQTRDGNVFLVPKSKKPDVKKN

What is called AC50 is the midpoint of the concentration-response curve, whichever way the signal moves. For `CC(C)N1C(=O)N(c2ccccc2)CSC1=NC(C)(C)C`, the concentration at half-maximal activity (AC50) in test [1] was 81.4 µM (active); in [3], 72.2 µM (active); in [4], 26.4 µM (active); in [5], 12.7 µM (active); in [6] it was 77.4 µM (active); in [8] it was 87.8 µM (active). Moreover, the AC50 in test [11] is 50 µM (active); in test [14] it was 96.5 µM (active); in [15], 79.4 µM (active). The compound was called inactive in [2], in test [7], in [9], in [10], in test [12] and in test [13]. For the same compound, the compound was classed as inactive in test [16], in test [17] and in test [18].

As for `CC(C)=CC1C(C(=O)OCc2coc(Cc3ccccc3)c2)C1(C)C` (stereo not drawn), the outcome in test [1], in [2], in test [3], in test [4], in test [5] and in [6] was inactive. The compound was classed as inactive in [7], in test [19], in test [9], in test [10], in [12] and in test [13]. For the same compound, the call in test [14], in test [15], in [16], in test [17] and in test [18] was inactive. Further, the AC50 in test [8] is 50 µM (active).

On to `CCNC(=O)NC(=O)C(C#N)=NOC`, for which the outcome in [1], in test [2], in test [3], in [4], in [6] and in [7] was inactive. In addition, the compound was classed as inactive in test [8], in test [9], in test [10], in test [12], in [13] and in [14]. Further, the compound was called inactive in [15], in test [16] and in [17]. Further, the results for the AC50 in test [5] and in test [18] were 50 µM (active) and 0.27 µM (active), respectively.
